Results on 53 molecules are retold here after PubChem BioAssay AID602289 (National Center for Advancing Translational Sciences (NCATS), 2012).

Hit rate of the full screen: of about 2,400 compounds, about 40 (2%) were called active. Another 1% or so got no clear call; they are omitted.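 The calls were made as follows: active = inhibition at or above 60%; inconclusive = inhibition from 0% up to below 60%; inactive = no inhibition observed.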 The sample as a whole holds a higher share of actives than the screen did.

The assay is described as follows: qHTS Assay for Small Molecule Inhibitors of Mitochondrial Division or Activators of Mitochondrial Fusion: Hit Validation in Malachite Green Assay. Conditions: purified GTPase, malachite green phosphate release, A650; stronger effect = higher value. The text has this: The budding yeast S. cerevisiae is a powerful system to study mitochondrial fusion. Unlike other organisms, yeast cells without functional mitochondrial DNA (mtDNA) can be propagated and studied as long as they maintain a mitochondrial compartment and are provided with a fermentable carbon source. When mitochondrial fusion is blocked in yeast, mitochondrial tubules rapidly fragment and division continues unopposed. Under conditions where fusion is compromised in mammalian cells, nearly identical changes in mitochondrial structure have been observed. Thus, these findings indicate that steady state mitochondrial structure in cells is a characteristic and specific indicator of fusion activity. Mounting evidence has pointed to a connection between mitochondrial dynamics and apoptosis in mammalian cells. These studies indicate that in mammalian cells mitochondrial dynamics are more integrated into cellular processes than in yeast cells and have evolved not only to distribute the organelle but also to aid in the regulation of cellular homeostasis. Mitochondrial fusion proteins attenuate apoptosis by inhibiting the release of cytochrome c from mitochondria, in part by controlling cristae structures. Thus, small molecules that inhibit mitochondrial fusion may promote apoptosis and potentially act as novel chemotherapeutics and stimulation of apoptosis has become an attractive target of anti-cancer therapies. To identify inhibitors of mitochondrial division, we exploit the growth phenotypes of mitochondrial fusion-defective mutants. The temperature sensitive fusion alleles, such as fzo1-1 and mgm1-5, cause mitochondrial membranes to fragment in cells under non-permissive conditions and cells lose mtDNA, and are unable to grow in the presence of non-fermentable carbon source glycerol. Inhibiting mitochondrial division rescues growth. The hits were tested by the assay provider in a malachite green assay. NIH Chemical Genomics Center [NCGC] NIH Molecular Libraries Probe Production Centers Network [MLPCN] MLPCN Grant: MH081279 Assay Submitter (PI): Jodi M. Nunnari
Malachite Green Reagent Malachite Green carbinol base- Aldrich 229105 Ammonium molybdate - Sigma A7302 For 100 mL Malachite Green reagent in 1N HCl 16 mL conc. HCL + 32 mL H20 = 48 mL 4N HCl 34 mg malachite green base into 40 mL 1N HCl (10 mL 4N HCl + 30 mL H20) 1 g ammonium molybdate in 15 mL 4N HCl Mix Solutions together. Bring up to […] with H2O. Filter using a 0.2 um tissue culture filter unit (has plastic bottle attached) store at 4 masculine C. (Avoid Glassware/Plastics washed in detergent. Mix solutions in 50 mL conical vials.) For 20 uL reaction volume 1.0 uL Test Drug or DMSO: Added first to each well […]: 25 mM Hepes/Pipes pH 7.0 (H/P) 2.0 uL: 50 mM MgCl2 (final 5mM) 2.32 uL: 1 M NaCl (with contributing protein salt, Final = 150mM) 13.4 uL per reaction. Can be mixed in larger volume (Mini Master Mix) 1.6 uL: Protein 7.5 uM or Protein Freezing Buffer. (Final = 0.6uM) After Protein Added to mini Master Mix, 15ul Total Master Mix added to each well with drug. 4 uL: 500 uM GTP (Final = 100uM), Dilute with 25 mM H/P, store on ice. 20 uL Total Volume Make Master Mix: (Calculate desired reactions and add a few for multi-channel pipetting volume). Multiply the number of desired reactions by 13.4 uL for total Mini Master volume. Multiply the number of desired reactions by 1.6 uL for total Protein volume. Mix, and keep on ice until added to wells. Add 15 uL of Master Mix to each reaction well, incubate with drug for 10 min. For Positive (No Drug) controls add 15 uL Master Mix to wells with only 1 uL DMSO. Make PFB (Protein Freezing Buffer) (no Protein) Master Mix. Multiply the number of desired reactions by 13.4 uL for total Mini Master volume. Multiply the number of desired reactions by 1.6 uL for total PFB volume. Mix, and keep on ice until added to wells Add 10 uL of PFBMaster Mix to each Phosphate Standards well, and 15 uL to each negative control well with DMSO. […]
For `COC(=O)c1cc2c(ccn2-c2ccc(F)cc2)n1Cc1ccc(OC(C)=O)cc1`, the inhibition result is “inactive”. For `CC(C)c1nnc(NC(=O)C2c3ccccc3Oc3ccccc32)s1`, the inhibition was 93.8% (active).

With `COc1ccc(-c2ccc(-c3nc4ccc(C)cn4c3NC3CCCCC3)cc2OC)cc1`, the inhibition result is “inactive”.

As for `Cc1cccc(-c2nc(CS(=O)CC(=O)NC(C)CCc3ccccc3)c(C)o2)c1` (stereo not drawn), the inhibition entry was “inactive”.

Take `COc1ccc(Br)cc1/C=C/C(=O)Nc1ccc(C)cc1`: the inhibition result was “inactive”.

With `CCOC(=O)c1ccc(NC(=S)N2CCSC2c2ccc(Cl)cc2)cc1` (stereo not drawn), the inhibition result is “inactive”. Turning to `C=CCN(c1ccccc1)S(=O)(=O)c1ccc2c(c1)NC(=O)C(C)S2` (stereo not drawn), the inhibition result was “inactive”. The same measure for `O=C(c1cc(COc2cccc3cnccc23)on1)N1CCC(c2ccccc2Cl)C1` (stereo not drawn): “inactive”; for `CCOC(=O)Nc1sc2c(c1C#N)CCC(C)C2` (stereo not drawn): “inactive”; for `CC(C)c1nc2sc3c(=O)[nH]c(=S)[nH]c3c2c2c1CCC2`: 104% (active). Next, `Oc1c(I)cc(Cl)c2cccnc12`: 66.8% (active). The same measure for `CCCCn1c(N2CCC(Cc3ccccc3)CC2)nc2c1c(=O)[nH]c(=O)n2C`: “inactive”; for `O=C(c1ccc(COc2ccc(Cl)cc2)o1)N1CCN(Cc2ccc3c(c2)OCO3)CC1`: “inactive”; for `COC(=O)c1c(NC(=O)c2ccc(C)o2)sc2c1CCCCC2`: “inactive”.

Regarding `Cc1ccc(SCCNS(=O)(=O)c2ccc3c(c2)OCCO3)cc1`, the inhibition result was “inactive”. The same measure for `Cc1cc(Cl)cc(Cl)c1OCCOc1cccc2cccnc12`: “inactive”; for `CCOc1ccc(CN(C(=O)c2cc3ccccc3oc2=O)C2CC2)cc1`: “inactive”; for `CCOC(=O)c1c(CN2CCN(c3ccccc3)CC2)oc2ccc(O)cc12`: “inactive”. As for `COc1cc2c(cc1NC(=O)CSc1nc3ccccc3[nH]1)oc1ccccc12`, the inhibition result is “inactive”. Next, `CCOc1ccc(C(=O)Nc2c(C(N)=O)oc3ccccc23)cc1`: “inactive”; `C#CCOc1ccc(/C=C2\SC(=S)N(Cc3cccnc3)C2=O)cc1`: “inactive”. The same measure for `O=C(CCNC(=O)c1ccccc1Cl)Nc1ccc(Cl)c(C(F)(F)F)c1`: “inactive”. Next, `CC(/C=N/NC(=O)CSc1nnc(SCc2ccccc2)s1)=C\c1ccco1`: “inactive”; `COc1ccccc1N1CCN(C(=O)c2cc(=O)c3c(C)cc(C)cc3o2)CC1`: “inactive”. On to `N#Cc1ccc(-c2ccccc2)nc1SCC(=O)c1cc2ccccc2oc1=O`, for which the inhibition entry is “inactive”.

`COc1ccc(C(=O)NC2(C(F)(F)F)NC(=O)N(CCCc3ccccc3)C2=O)c(OC)c1OC` (stereo not drawn): the inhibition entry was “inactive”. The same measure for `CCOc1ccc(C(=O)CCN2CCCCC2)cc1`: “inactive”.

With `COc1ccc(NC(=O)CSCC(=O)N(C)Cc2ccc(Cl)c(Cl)c2)cc1`, the inhibition entry was “inactive”. Next, `O=c1[nH]c(C2CC2)nc2sc3c(c12)CCCC3`: “inactive”; `O=C1C=C(/C=C/C2C=CC=CC2)C[C@@H](c2ccc(Cl)cc2)C1` (stereo partly drawn): “inactive”. Next, `CCCCc1cc(=O)oc2cc(OS(C)(=O)=O)ccc12`: “inactive”; `C=C(C)Cn1c(N2CC(C)CC(C)C2)nc2c1c(=O)[nH]c(=O)n2C` (stereo not drawn): “inactive”; `COc1ccccc1NC(=O)N(Cc1ccccc1)c1ccccn1`: “inactive”. Next, `CCOC(=O)c1n[nH]n2c1nc(=O)c1ccccc12`: “inactive”; `O=C(Nc1ccc(O)c2c(=O)cc(-c3cccc(Cl)c3)oc12)c1ccccc1Cl`: “inactive”; `CC(C)(C)c1ccc2c(c1)OC(C(=O)N/N=C\c1ccccn1)CO2` (stereo not drawn): 66% (active).

Consider `O=C(/C=C/c1ccco1)Nc1ccc2nn(-c3ccccc3)nc2c1`, for which the inhibition entry was “inactive”. Next, `NC(=O)c1cc(Cc2ccccc2)sc1NC(=O)c1ccco1`: 102% (active). On to `CCOC(=O)N=Nc1c(O)n(Cc2ccccc2)c2ccccc12`, for which the inhibition result was “inactive”. `O=C(Nc1nnc(-c2ccccc2)o1)c1cc(-c2cccs2)nc2ccccc12`: the inhibition result was “inactive”.

With `CCOC(=O)c1c(NC(=O)C(C)OC(=O)C2=COCCO2)sc2c1CCCC2` (stereo not drawn), the inhibition result was “inactive”.

In the case of `Cc1ccc(-n2nnnc2SCC(=O)c2cc(C)n(-c3cc(C)on3)c2C)c(C)c1`, the inhibition result was “inactive”.

Consider `CCNC(=O)C(=O)N/N=C/c1cc([N+](=O)[O-])ccc1O`, for which the inhibition is 78.8% (active). The same measure for `O=C(/C=C/c1ccccc1Cl)c1ccccc(=O)c1O`: 77.4% (active); for `CCN(CC)c1ccc(/C=N/NC(=O)c2ccc([N+](=O)[O-])cc2)cc1`: “inactive”; for `COc1ccccc1/C=C/C(=O)c1ccc(NC(C)=O)cc1`: “inactive”. The same measure for `CC1CCc2[nH]c3ccc(C(=O)N4CCCC(C(F)(F)F)C4)cc3c2C1` (stereo not drawn): “inactive”; for `Cc1cc(C)nc(NC(=O)/C=C/c2ccccc2Cl)c1`: “inactive”; for `CNC(=O)c1ccsc1NC(=O)c1ccccc1`: “inactive”.

`CCCNC(=S)N1CCN(c2nc(C)nc3sc4c(c23)CCCC4)CC1`: the inhibition result is “inactive”. For `CCCc1c(C)nc2ccccc2c1SCCC#N`, the inhibition was 84.5% (active). In the case of `O=C(CCCN1C(=O)/C(=C/c2ccccc2)SC1=S)Nc1ccccc1O`, the inhibition entry is “inactive”. The same measure for `COc1cccc(C(Nc2ccccn2)c2c(NC(=O)c3ccco3)sc(C)c2C)c1` (stereo not drawn): “inactive”.
